# UGM FP inh – M. tuberculosis UGM enzyme inhibitors, primary screen, biochemical, fluorescence polarization, single point; UDP-galactopyranose mutase (Mycobacterium tuberculosis (strain ATCC 25618 / H37Rv)), …; purified UGM, fluorescence polarization probe displacement; inhibition, % at 10 µM; 320,000 tested, 0.06% active; AID 504406, 2011; in the data active means inhibition above about 10%, passing the limit was not always enough
# GDH-TPI counter-1 – GDH-TPI coupling enzyme inhibitors, primary screen, artefact control for M. tuberculosis FBA inhibitor project, biochemical, absorbance, full deck | GDH-TPI coupled enzyme counterscreen, NADH absorbance | inhibition, % at 4.8 µM | 360,000 tested, 1.2% active | AID 588335, 2011; in the data active means inhibition above about 30%
# Rv3671c protease – Rv3671c serine protease inhibitors, primary screen, biochemical, fluorescence polarization, M. tuberculosis H37Rv | P9WHR9 | inhibition, % at 5.96 µM | 320,000 tested, 0.048% active | AID 2606, 2010; in the data active means inhibition above about 38%;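 further: extracellular domain of Rv3671c used as enzyme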
# Target sequence (P9WHR9 whole entry, looked up, the tested form may be a part): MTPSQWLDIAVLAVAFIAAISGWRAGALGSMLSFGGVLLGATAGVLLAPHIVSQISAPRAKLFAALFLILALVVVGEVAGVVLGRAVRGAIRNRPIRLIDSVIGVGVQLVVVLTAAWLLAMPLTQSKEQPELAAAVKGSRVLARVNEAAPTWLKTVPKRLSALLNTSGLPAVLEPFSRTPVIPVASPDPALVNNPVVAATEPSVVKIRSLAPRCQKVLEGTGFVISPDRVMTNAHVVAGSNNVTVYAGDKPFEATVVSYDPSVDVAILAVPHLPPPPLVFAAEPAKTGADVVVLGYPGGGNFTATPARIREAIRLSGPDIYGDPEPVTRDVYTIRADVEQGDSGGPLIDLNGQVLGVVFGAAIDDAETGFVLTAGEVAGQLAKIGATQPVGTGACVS
# FBA Mtb inh – Mtb FBA enzyme inhibitors, primary screen, biochemical, fluorescence, strain H37Rv | Fructose-bisphosphate aldolase (Mycobacterium tuberculosis (strain ATCC 25618 / H37Rv)), … | purified M. tuberculosis FBA, fluorescence read-out | inhibition, % at 1 µM | 360,000 tested, 2.3% active | AID 588726, 2011
# Mtb FBA confirm – M. tuberculosis aldolase blockers, biochemical, fluorescence, strain H37Rv, confirmation. shares compounds with FBA Mtb inh. purified M. tuberculosis FBA, fluorescence read-out. inhibition, % at 1 µM. 5,600 tested, 78% active. AID 651616, 2012
# GDH-TPI counter-2 – GDH-TPI coupling enzyme inhibitors, artefact control for M. tuberculosis FBA inhibitor project, biochemical, fluorescence, high throughput | inhibition, % at 1 µM | GDH-TPI coupled enzyme counterscreen | shares compounds with FBA Mtb inh | 5,600 tested, 81% active; in the data active means inhibition above about 10%
# Numbers stand for hits; - = inactive; . = no result given; + = active, no number. Rows were chosen to be rich in hits. Some 3.5% of all compounds tested hit in one or more screens of this group. Unless noted, no stated cut-off is given here; in the data, active means inhibition above about 27%; inactive means the rest.
SMILES,UGM FP inh,GDH-TPI counter-1,Rv3671c protease,FBA Mtb inh,Mtb FBA confirm,GDH-TPI counter-2
C=CCn1cnc2c(oc3ccccc32)c1=O,-,-,.,-,.,.
COc1ccc(NC(=O)CC2C(=O)N(C)C(=S)N2Cc2ccc3c(c2)OCO3)cc1 (configuration not stated),-,-,-,80,39,33
COc1c(C)oc2cc(O)ccc2c1=O,-,-,-,87,58,40
Cc1cccn2c(=O)c3cc(C(=O)NC4CCS(=O)(=O)C4)n(Cc4ccccc4)c3nc12 (configuration not stated),-,-,-,40,114,92
COC(=O)c1ccc(CNC(=O)COC(=O)/C=C/c2ccc(O)c(OC)c2)cc1,-,-,-,-,.,.
Cc1c(C(=O)N2CCN(c3ncccn3)CC2)oc2ccc(Cl)cc12,-,-,-,-,.,.

# Bioassay records as filed in PubChem.
